VACV mCherry inh = vaccinia inhibition (mCherry reporter) | Vaccinia virus mCherry reporter infection, fluorescence | Potency, µM (highest dose often 36.5 µM), for inactives: at the highest dose activity change, negative = inhibition, most hits filed as inhibitors | 310,000 compounds, 0.63% hits | AID 720579; calls by dose curve; tested in A549 cells; also: nearly all actives have a fitted effect of over 35% in size
MARV entry inh = inhibitors of Marburg virus binding or cell entry | Marburg virus pseudotyped entry inhibition, cell reporter | Potency, µM (series often up to 37.8 µM), for inactives: top-dose activity change, negative = inhibition, hits mostly inhibitors | 300,000 compounds, 1.8% hits | AID 540276; calls by dose curve; tested in HEK293 cells
Vaccinia Venus = inhibitors of vaccinia virus (Venus reporter) | Vaccinia virus Venus reporter expression, fluorescence | Potency, µM (highest dose often 36.5 µM), for inactives: at the top dose activity change, negative = inhibition, actives largely listed as inhibitors | 330,000 compounds, 0.46% hits; calls by dose curve; tested in A549 cells; also: nearly all actives have a fitted effect of over 30% in size
LASV entry inh = inhibitors of Lassa virus binding or cell entry; AID 540256; Potency, µM (titrated, usually from 37.9 µM), inactives show at the top dose activity change, negative = inhibition, hits mostly inhibitors; 300,000 compounds, 1.2% hits; Lassa virus pseudotype entry inhibition, cell reporter; calls by dose curve; tested in HEK293 cells; also: nearly all actives have a fitted effect of over 50% in size
Starred values were filed as active, the others as inactive; i = inactive; ? = inconclusive; . = no result given; ! = repeats disagree; [ ] = dose if it differs, or a comment. A selection: hits, their analogues and other compounds. The true share with any hit is near 2.5%. % is scaled to controls: 0 for no effect and ±100 for the full control effect; potency is read from the fitted curve at half-maximal effect.

SMILES	VACV mCherry inh	MARV entry inh	Vaccinia Venus	LASV entry inh
Fc1ccccc1CCNc1c2c(nc3ncnn13)CCCC2	-4.1%	6.31µM*	?	-13.6%[46.1 µM]
COCc1cc(C)nc(SCc2nc3ccccc3c(=O)[nH]2)c1C#N	-7.2%	?	-29.8%	-1.4%[46.1 µM]
O=C1C=CC(=O)c2c(O)c(Cl)c(Cl)c(O)c21	-7.0%	.	0.0%	.
CC(C)(C)NCC(O)COc1ccccc1C(=O)CCc1ccccc1 (stereo not given)	?	10.3µM*	?	-1.5%
CC(NC(=O)C1CCOCC1)c1nnc2n1CCN(Cc1ccc(F)cc1)CC2 (stereo not given)	-15.3%	.	-4.0%	.
C=C1C(=O)C23C(O)C1CCC2C12CCCC(C)(COC(C)=O)C1C(O)C3(O)OC2 (stereo not given)	2.51µM*	?	3.98µM*	11.2µM*
COc1cc(C(=O)NC(c2ccccc2Cl)c2cc(Cl)c3cccnc3c2O)cc(OC)c1OC (stereo not given)	11.2µM*	.	-21.3%	?
COc1cc2nc(N3CCCN(C)CC3)nc(NC3CCCCC3)c2cc1OC	-19.2%	.	?	.
COc1ccc(C(=O)NN/C(=N/S(=O)(=O)c2ccc(C)cc2)c2ccccc2)cc1	i	?	-10.5%	8.91µM*
COc1ccc(C(=O)NNC(=S)NC(=O)c2ccco2)cc1	.	-25.7%	.	-15.1%
C=CCn1c(C)cc(C(=O)CSc2nnc(-c3cccc(S(=O)(=O)N(CC)CC)c3)o2)c1C	?	-21.6%[46.1 µM]	-23.2%	?
O=C(Nc1ccccc1NC(=O)NC1CCCCC1)NC1CCCCC1	.	4.61µM*	.	13µM*
COc1ccc(C(=O)Nc2ccc(C)cn2)c(OC)c1	31.2%	1.03µM*	-12.9%	0.651µM*
Cc1ccc(S(=O)(=O)Cc2ccc(C(=O)OCc3ccccc3)cc2)cc1	-7.1%	-19.1%[46.1 µM]	-25.8%	-29.0%
COc1ccc(C2c3c(ncn(CCCO)c3=N)Oc3ccc4ccccc4c32)cc1OC (stereo not given)	i	8.5%[46.1 µM]	-27.8%	?
N#Cc1ccc(-c2csc(NNC(=O)c3ccccc3)n2)cc1	?	10µM*	11.7%	?
CC(=O)N1CCc2c(sc(NC(=O)c3ccc([N+](=O)[O-])o3)c2C(N)=O)C1	1.78µM*	.	5.01µM*	.
Cc1cccc(NC(=O)c2onc3c2CCCC3)c1C	.	?	-21.2%	5.8%
Nc1ncnc2occ(-c3ccc(NC(=O)Nc4cc(C(F)(F)F)ccc4F)cc3)c12	.	.	.	15.8µM*
CC(=O)Nc1ccc(Oc2sc(C(=O)c3ccccc3)c(N)c2C#N)cc1	.	?	?	0.891µM*
Cc1ccc(C)c(C(=O)N2CCC(C3(c4ccccn4)NC(=O)N(CC4CCCO4)C3=O)CC2)c1 (stereo not given)	i	.	-13.5%	.
C/C(=N\NC(=O)c1cc(-c2cccnc2)nc2ccccc12)c1ccc(O)cc1O	11.2µM*	7.08µM*	?	6.31µM*
COc1ccc(CCNC(=O)c2ccc3c(c2)N(Cc2ccc(F)cc2)C(=O)c2ccccc2S3(=O)=O)cc1OC	-16.8%	10µM*	-5.1%	-27.4%[46.1 µM]
CC(C)C[C@H](N)CSSC[C@@H](N)CC(C)C	.	1.26µM*	.	.
Cc1ccccc1N=Nc1ccc(O)c2ncccc12	3.55µM*	5.62µM*	?	?
SMILES	VACV mCherry inh	MARV entry inh	Vaccinia Venus	LASV entry inh
COC(=O)NCC=Cc1nc(CCCO)co1	.	-24.0%[14.2 µM]	.	.
Brc1cccc[n+]1CCCC[n+]1ccccc1Br	i	.	-10.9%	.
CCOc1ccccc1N1CCN(C(=O)C2c3ccccc3Oc3ccccc32)CC1	.	?	?	7.08µM*
CCOC(=O)c1sc(NC(=O)CC(C)c2ccccc2)nc1C (stereo not given)	-14.6%	5.62µM*	-26.3%	?
CN1CCCC1CCNC1C2CC3CC(C2)CC1C3 (stereo not given)	-21.3%	13µM*	-13.3%	-50.4%[14.3 µM]
Cc1nc2ccccc2nc(C)c1=NOCc1ccc(C#N)cc1	-4.6%	?	-23.5%	-1.8%
O=C(c1ccc([N+](=O)[O-])o1)N1CCN(c2nc3c(Cl)cccc3s2)CC1	-27.9%	?	-14.6%	?
CN(C)c1ncnc2c1ncn2C1OC(CO)C(O)C1O (stereo not given)	12.6µM*	?	10µM*	?
COC[C@H]1O[C@@H]2O[C@@H]1[C@@H](C=Cc1ccccc1)C[C@H]2C	.	5.3%[14.2 µM]	.	.
Nc1cc(=O)[nH]c(SCC(=O)Nc2cc(S(=O)(=O)N3CCCCCC3)ccc2Cl)n1	-19.9%	-23.2%	-14.3%	-1.6%
CCOc1ccc(NC(=O)NC23CC4CC(CC(C4)C2)C3)cc1	i	?	-29.2%	11.2µM*
O=c1ccc2cc3c4c(c2o1)CCCN4CCC3	-15.2%	-10.1%[46.1 µM]	12.9%	?
CN(C)c1ccc(/C=C/C=C/c2sc3ccccc3[n+]2C)cc1	-25.0%	?	-14.1%	?
COc1ccc(O)c(/C=N/Nc2nc(Nc3ccccc3)nc(-n3nc(C)cc3C)n2)c1	.	?	10µM*	12.6µM*
CNc1c(Br)cc(/C=C2\C=C(C(O)c3cc(Br)c(NC)c(Br)c3)c3ccccc32)cc1Br (stereo not given)	-5.6%	.	0.7%	.
CCOC(=O)c1cccc(Nc2nc(-c3cccnc3)nc3ccccc23)c1	.	?	22.4µM*	?
C(=NN1CCCCCC1)c1cccc2ccccc12	-9.3%	17.1%	-2.7%	16.6%
CCCCC(=O)/C=C/n1c(=S)oc2ccccc21	-12.6%	17.8µM*	-12.8%	13.7%
CCCCOC(=O)CSC1=C(C#N)[C@H](c2ccc3c(c2)OCO3)CC(=O)N1	.	7.4%	.	.
CN(N=O)c1ccc(O)c(O)c1	.	17.7µM*	.	?
Cc1ccc(C(=O)Nc2cccc(C(=O)O)c2)cc1	.	?	.	5.8µM*
Cc1nn(Cc2ccccc2)c(C)c1NC(=O)CCCn1nc(C)c([N+](=O)[O-])c1C	17.4%	0.9%	-5.9%	?
CC(=O)[C@@]1(C)OC(N)=C(C#N)[C@@H](c2ccccc2)C1(C#N)C#N	.	-0.1%	.	.
CCCCNc1c(-c2ccc(OC)c(Sc3ccc(OC)cc3)c2)nc2cnccn12	-17.0%	.	-25.6%	.
CC(C)(CO)NCc1c(OCc2ccc(Cl)cc2)ccc2ccccc12	?	?	?	2.51µM*
O=[N+]([O-])c1cc(Cl)c2cccnc2c1O	28.2µM*	?	?	-21.9%[46.1 µM]
O=C(N/N=C/c1cc(Br)ccc1O)c1ccncc1	?	2.82µM*	-24.4%	?
COc1ccc(-c2cn(-c3ccc(OC)cc3)c3[n+]2-c2ccccc2CC3)cc1	-22.2%	?	-20.4%	?
Cc1ccc(-n2c(SCC(=O)NNC(=S)Nc3ccccc3)nc3ccccc3c2=O)cc1	-13.0%	8.91µM*	-6.6%	0.7%
